Test [1] deals with Progesterone receptor (Homo sapiens) (UniProt P06401). Kind of test: qHTS assay to identify small molecule agonists of the progesterone receptor (PR) signaling pathway (AID 1346784; calls by dose curve; also: nearly all actives have a fitted effect of over 30% in size; also: potency is read from the fitted curve at half-maximal effect). In short, it runs like this:
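Fluorescence from LiveBLAzer B/G FRET substrate cleavage (2 hr, RT) reported PR activation in PR-UAS-bla HEK 293T cells treated 16 hr at 37C/5% CO2 with compounds; medium contained 2% charcoal-stripped FBS.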
On the technique in general: In qHTS, concentration-response curves come from the screen itself.

The target is the same in test [2]. Kind of test: qHTS assay to identify small molecule antagonists of the progesterone receptor (PR) signaling pathway (AID 1346795; active = well fitted inhibition curve with a large enough effect in the signal ratio in the repeat runs, not every such curve was filed as active; the % refers to the signal ratio). An outline of the steps:
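Fluorescence intensity measured 2 hr after adding beta-lactamase FRET substrate to PR-UAS-bla HEK293T cells that had been co-treated 16 hr with compound and 1 nM R5020 (final concentration) in 2% charcoal-stripped FBS.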

Test [3] can be described thus: qHTS assay to identify small molecule antagonists of the progesterone receptor (PR) signaling pathway - cell viability counter screen (AID 1346798). Also: series mostly up to about 92 µM; nearly all actives have a fitted effect of over 50% in size. In short, it runs like this:
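CellTiter-Glo luminescence; PR-UAS-bla HEK293T, 3,000 cells/well; compound + R5020, 16 hr, 37C/5% CO2; 30 min RT before read.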

Test [4] in a line: qHTS assay to identify small molecule agonists of the progesterone receptor (PR) signaling pathway - cell viability counter screen (AID 1346799; calls by dose curve; also: nearly all actives have a fitted effect of over 45% in size). In short, it runs like this: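 In parallel with the beta-lactamase readout, cytotoxicity toward PR-UAS-bla HEK293T cells was measured by CellTiter-Glo luminescence following 16 hr compound incubation in 2% charcoal-stripped FBS medium.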

The nature of test [5]: qHTS assay to identify small molecule antagonists of the TGF-beta/Smad signaling pathway - cell viability counter screen (AID 1346824). Also: nearly all actives have a fitted effect of over 50% in size. In short, it runs like this:
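Cytotoxicity counter-screen run in the same wells as the beta-lactamase Smad reporter read: CellTiter-Glo luminescence after 30 min at room temperature. HEK 293T SBE-bla cells had 5 hr compound exposure at 37 C with TGF-beta1 (0.25 ng/mL stock).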

Test [6] can be described thus: qHTS assay to identify small molecule agonists of the TGF-beta/Smad signaling pathway - cell viability counter screen (AID 1346829). Also: top concentration of the series differs between compounds; nearly all actives have a fitted effect of over 45% in size. In short, it runs like this: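 Compound-treated SBE-bla HEK 293T cells (5 hr, 37 C) were assessed for viability with CellTiter-Glo in parallel with the reporter read.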
The nature of test [7]: qHTS assay to identify small molecule agonists of the TGF-beta/Smad signaling pathway (AID 1346859; active = well fitted activation curve with a large enough effect in the signal ratio in the repeat runs, not every such curve was filed as active; the % refers to the signal ratio; also: series mostly up to about 77 µM). An outline of the steps:
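After overnight seeding, SBE-bla HEK 293T cells are dosed with compounds in DMSO and kept 5 hr at 37 C, 5% CO2. LiveBLAzer-type FRET substrate is then applied for 2 hr at room temperature.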

In test [8] the target is Thyrotropin-releasing hormone receptor (Homo sapiens) (UniProt P34981). The experiment in a line: qHTS assay to identify small molecule antagonists of the thyrotropin-releasing hormone receptor (TRHR) signaling pathway (AID 1346877; active = well fitted inhibition curve with a large enough effect in the repeat runs, not every such curve was filed as active; also: series mostly up to about 51 µM). An outline of the steps: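 Cells (TRHR-HEK293) are plated and kept 18 h at 37 °C/5% CO2. A calcium-sensitive dye is added for 2 h, compound follows for 5 min at room temperature, and TRH is then given at 1 nM final.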
Chain of Thyrotropin-releasing hormone receptor (Homo sapiens) (P34981 whole entry, looked up): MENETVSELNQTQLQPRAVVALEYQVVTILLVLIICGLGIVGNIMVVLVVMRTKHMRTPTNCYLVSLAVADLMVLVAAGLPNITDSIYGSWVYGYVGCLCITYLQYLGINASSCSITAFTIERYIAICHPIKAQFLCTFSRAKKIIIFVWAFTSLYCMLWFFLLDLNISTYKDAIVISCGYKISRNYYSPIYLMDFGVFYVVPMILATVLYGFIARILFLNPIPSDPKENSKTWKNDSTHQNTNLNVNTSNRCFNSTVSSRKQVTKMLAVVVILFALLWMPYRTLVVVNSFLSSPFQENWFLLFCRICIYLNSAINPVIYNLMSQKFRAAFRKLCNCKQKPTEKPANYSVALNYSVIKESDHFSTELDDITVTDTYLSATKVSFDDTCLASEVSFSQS

For test [9] the target is unchanged. The experiment in a line: qHTS assay to identify small molecule agonists of the thyrotropin-releasing hormone receptor (TRHR) signaling pathway (AID 1346891; calls by dose curve;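 also: HEK293 cells expressing TRHR with calcium dye readout; series mostly up to about 58 µM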). In short, it runs like this:
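Compounds were tested as agonists at 15 concentrations, in triplicate, on TRHR-Hek293 cells; calcium-sensitive dye fluorescence was recorded for 3 min following addition.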

A short description of test [10]: Human pregnane X receptor (PXR) small molecule agonists, qHTS cell viability counter screen (AID 1346977). Also: nearly all actives have a fitted effect of over 50% in size. Also: potency is read from the fitted curve at half-maximal effect. An outline of the steps: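 Viability counter screen: CellTiter-Fluor signal in PXR-Luc HepG2 cells, 24hr compound exposure, 37C, 5% CO2.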
The nature of test [11]: Caspase-3/7 induction in HepG2 cells by small molecules, qHTS assay (AID 1346978). Also: nearly all actives have a fitted effect of over 15% in size. An outline of the steps: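 Caspase-3/7 induction was measured by Caspase-Glo 3/7 luminescence (30 min, room temperature) after a 17 hr compound exposure of wild-type HepG2 cells seeded at 2,000 per well and pre-incubated 5 hr.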
Test [12] can be described thus: Caspase-3/7 induction in CHO-K1 cells by small molecules, qHTS assay (AID 1346980). Also: nearly all actives have a fitted effect of over 15% in size. In short, it runs like this: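 Luminescent Caspase-Glo 3/7 read (30min, room temperature) quantified apoptosis induction. Cells were wild-type CHO-K1, treated with compound for 17hr at 37 C and 5% CO2.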
In test [13] the target is Nuclear receptor subfamily 1 group I member 2 (Homo sapiens) (UniProt O75469). The experiment in a line: Human pregnane X receptor (PXR) small molecule agonists, qHTS assay (AID 1346982). Also: nearly all actives have a fitted effect of over 35% in size. Also: potency is read from the fitted curve at half-maximal effect. In short, it runs like this: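 Agonist mode qHTS: PXR-Luc HepG2 cells plated 5 hr before DMSO-dissolved compounds were pinned in, cultured 24 hr at 37 C, 5% CO2; ONE-Glo luminescence readout.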
Chain of Nuclear receptor subfamily 1 group I member 2 (Homo sapiens) (O75469 whole entry, looked up): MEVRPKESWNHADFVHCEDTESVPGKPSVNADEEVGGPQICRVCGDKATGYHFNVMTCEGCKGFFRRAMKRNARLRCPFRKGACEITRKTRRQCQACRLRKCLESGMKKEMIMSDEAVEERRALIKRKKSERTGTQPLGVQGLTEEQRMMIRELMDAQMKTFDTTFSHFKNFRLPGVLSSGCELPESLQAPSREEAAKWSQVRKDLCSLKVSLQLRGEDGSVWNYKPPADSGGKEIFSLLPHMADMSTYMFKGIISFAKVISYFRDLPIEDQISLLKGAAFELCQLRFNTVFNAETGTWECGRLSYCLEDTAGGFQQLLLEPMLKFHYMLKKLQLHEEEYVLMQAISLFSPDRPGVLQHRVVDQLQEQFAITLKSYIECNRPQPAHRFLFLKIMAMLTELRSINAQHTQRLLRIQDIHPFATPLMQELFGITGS

The nature of test [14]: qHTS assay to identify small molecule agonists of the estrogen receptor alpha (ER-alpha) signaling pathway in the presence of an antagonist - cell viability counter screen (AID 1259386).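 Also: series mostly up to about 92 µM; cells exposed to compounds for 22 h at 37 °C before the viability read; nearly all actives have a fitted effect of over 30% in size.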 An outline of the steps:
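Cells are starved of estrogens for 5 days in charcoal-stripped serum, seeded for 24hr and co-treated with ICI-182,780 (10.0nM final) and test compounds. After 22hr at 37C, viability is read as CellTiter-Fluor fluorescence.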

A short description of test [15]: Caspase-3/7 induction in CHO-K1 cells by small molecules, qHTS cell viability counter screen (AID 1346979). Also: nearly all actives have a fitted effect of over 35% in size. Also: potency is read from the fitted curve at half-maximal effect. In short, it runs like this: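 Viability readout by fluorescence (CellTiter-Fluor) on wild-type CHO-K1 cells exposed for 16hr at 37C and 5% CO2 to compounds delivered in DMSO; reagent incubated 1hr before reading.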
Test [16] can be described thus: Caspase-3/7 induction in HepG2 cells by small molecules, qHTS cell viability counter screen (AID 1346981). Also: nearly all actives have a fitted effect of over 30% in size. Also: potency is read from the fitted curve at half-maximal effect. In short, it runs like this:
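Steps: seed 2,000 HepG2 cells per well; incubate 5 hr at 37 C; pin-add compounds in DMSO; incubate 16 hr; add CellTiter-Fluor; after 1 hr at 37 C and 5% CO2, read fluorescence.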

Test [17] deals with Acetylcholinesterase (Homo sapiens) (UniProt P22303). The experiment in a line: Acetylcholinesterase (AChE) small molecule antagonists: colormetric cell-based qHTS assay (AID 1347395; calls by dose curve; also: nearly all actives have a fitted effect of over 30% in size). In short, it runs like this:
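Homogeneous whole-cell format. SH-SY5Y cells seeded overnight, dosed with compound (30 min, 37 C, 5% CO2), then given DTNB/acetylthiocholine cocktail for 90 min at 37 C; colorimetric signal.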

Test [18] deals with Nuclear receptor subfamily 1 group I member 2 (Homo sapiens) (UniProt O75469). The experiment in a line: CYP3A4 induction through human pregnane X receptor (PXR) by small molecules, qHTS assay (AID 1346984). Also: nearly all actives have a fitted effect of over 40% in size. In short, it runs like this:
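Steps: seed DPX-2 cells, 5 hr at 37C; pin-transfer compounds; 24 hr at 37C; add Luciferin-IPA (3uM final), 3 hr at 37C; add One-Glo, 30 min RT; read luminescence.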

For test [19] the target is unchanged. Kind of test: Human pregnane X receptor (PXR) activation by small molecules, qHTS assay (AID 1346985). Also: nearly all actives have a fitted effect of over 40% in size. An outline of the steps:
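DPX-2 cells (HepG2 co-transfected with a PXR response element and a CYP3A4-promoter luciferase construct) were seeded at 2,000 per well, rested 5 hr at 37C, then exposed to DMSO-dissolved compounds for 24 hr. Activation was read as luciferase luminescence.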

Test [20] has as its target Nuclear receptor subfamily 1 group I member 2 (Rattus norvegicus) (UniProt Q9R1A7). The experiment in a line: Rat pregnane X receptor (rPXR) activation by small molecules, qHTS assay (AID 1346983). Also: nearly all actives have a fitted effect of over 20% in size. Particulars: rPXR luciferase reporter cells, One-Glo luminescence, 24 h; stronger effect = higher value. An outline of the steps: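 Luminescent readout (One-Glo luciferase, 30 min room temperature) followed 24 hr compound treatment at 37 C of rPXR cells plated 2,000 per well and preincubated 5hr; qHTS format with compounds delivered in DMSO.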

Values joined by “and” are separate entries in the source; they are usually repeats but may differ in a detail not shown here. Equal entries are not always repeated. Values without a mark were called inactive. Inconclusive results are not listed. Active and inactive are the calls of the source. Unless noted, calls follow the shape of the dose curve; as a rule, active = well fitted curve in the direction sought with a large enough effect in the repeat runs; inconclusive = weak or mixed curves; inactive = no such curve, though single readings can be large; an effect the other way counts as inactive or inconclusive.

Potency, outcome and max activation data for 9 compounds are collected here from PubChem BioAssay (Tox21).
% is scaled to controls: 0 for no effect and ±100 for the full control effect.

Chain of Acetylcholinesterase (Homo sapiens) (P22303 whole entry, looked up): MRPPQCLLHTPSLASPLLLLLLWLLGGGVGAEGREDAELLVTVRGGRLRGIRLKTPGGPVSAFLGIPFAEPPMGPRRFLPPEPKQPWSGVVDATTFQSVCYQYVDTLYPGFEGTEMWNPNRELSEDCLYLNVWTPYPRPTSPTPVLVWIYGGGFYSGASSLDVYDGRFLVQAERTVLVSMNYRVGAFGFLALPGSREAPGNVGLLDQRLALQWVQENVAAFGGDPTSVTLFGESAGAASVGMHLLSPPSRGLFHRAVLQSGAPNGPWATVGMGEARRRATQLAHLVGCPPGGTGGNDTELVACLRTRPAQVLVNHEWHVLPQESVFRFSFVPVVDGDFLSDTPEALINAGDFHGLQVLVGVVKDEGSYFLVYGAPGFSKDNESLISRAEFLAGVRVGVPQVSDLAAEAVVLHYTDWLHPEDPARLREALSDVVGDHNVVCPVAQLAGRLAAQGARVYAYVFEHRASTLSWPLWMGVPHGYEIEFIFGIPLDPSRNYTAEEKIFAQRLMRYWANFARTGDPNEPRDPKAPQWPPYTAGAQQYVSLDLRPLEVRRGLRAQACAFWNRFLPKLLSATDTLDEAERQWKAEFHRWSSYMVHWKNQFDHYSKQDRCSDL
Chain of Progesterone receptor (Homo sapiens) (P06401 whole entry, looked up): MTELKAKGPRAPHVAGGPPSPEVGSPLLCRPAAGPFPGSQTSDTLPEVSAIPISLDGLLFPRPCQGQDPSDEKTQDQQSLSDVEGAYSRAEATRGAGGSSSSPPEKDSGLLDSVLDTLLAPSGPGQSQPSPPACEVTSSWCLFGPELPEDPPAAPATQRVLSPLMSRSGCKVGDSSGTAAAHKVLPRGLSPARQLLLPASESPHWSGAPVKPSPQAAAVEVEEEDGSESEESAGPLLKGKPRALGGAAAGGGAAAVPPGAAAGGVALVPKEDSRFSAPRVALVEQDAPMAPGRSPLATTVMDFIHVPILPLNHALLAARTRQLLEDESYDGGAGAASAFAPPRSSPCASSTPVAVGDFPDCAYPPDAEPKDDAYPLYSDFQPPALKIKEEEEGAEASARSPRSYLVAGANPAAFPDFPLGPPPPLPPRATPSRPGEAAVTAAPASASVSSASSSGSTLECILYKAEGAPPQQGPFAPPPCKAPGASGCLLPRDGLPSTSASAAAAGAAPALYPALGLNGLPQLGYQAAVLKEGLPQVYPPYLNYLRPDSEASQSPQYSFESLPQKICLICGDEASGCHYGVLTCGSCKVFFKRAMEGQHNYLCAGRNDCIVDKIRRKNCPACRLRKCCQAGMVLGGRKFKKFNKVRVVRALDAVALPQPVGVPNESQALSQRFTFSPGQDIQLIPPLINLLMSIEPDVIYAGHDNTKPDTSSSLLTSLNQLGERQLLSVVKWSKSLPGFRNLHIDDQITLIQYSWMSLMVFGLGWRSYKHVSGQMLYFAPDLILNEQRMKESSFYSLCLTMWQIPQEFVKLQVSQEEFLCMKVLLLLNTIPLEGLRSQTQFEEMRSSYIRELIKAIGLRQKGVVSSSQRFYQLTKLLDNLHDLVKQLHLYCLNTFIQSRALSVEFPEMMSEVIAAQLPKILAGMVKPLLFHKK
Chain of Nuclear receptor subfamily 1 group I member 2 (Rattus norvegicus) (Q9R1A7 whole entry, looked up): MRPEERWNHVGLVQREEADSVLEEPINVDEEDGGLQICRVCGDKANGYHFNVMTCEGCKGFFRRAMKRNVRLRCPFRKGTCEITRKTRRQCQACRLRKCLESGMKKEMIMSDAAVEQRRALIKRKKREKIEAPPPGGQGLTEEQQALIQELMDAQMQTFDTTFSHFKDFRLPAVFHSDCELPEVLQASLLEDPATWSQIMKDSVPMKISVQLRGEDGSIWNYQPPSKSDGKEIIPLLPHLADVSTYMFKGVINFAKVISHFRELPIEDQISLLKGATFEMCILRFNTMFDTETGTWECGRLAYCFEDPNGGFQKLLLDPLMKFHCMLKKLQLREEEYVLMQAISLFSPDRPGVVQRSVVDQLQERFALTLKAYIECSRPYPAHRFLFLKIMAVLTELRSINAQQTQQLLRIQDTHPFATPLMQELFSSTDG

Regarding `O=C(O)C(F)(F)C(F)(F)C(F)(F)C(F)(F)C(F)(F)F`, the Potency entry in [1], in [2], in test [3], in [4], in test [5] and in [6] was “inactive” throughout. The Potency result in test [8], in test [10], in test [11], in test [12] and in [13] was “inactive” each time. In addition, the compound was classed as inactive in test [7] and in [9].

Regarding `CCC(=O)O[C@@H]1C=C2CCC3C(CCC4(C)C3CC[C@@H]4OC(=O)CC)C2CC1` (some centres not stated), the Potency entry in test [14], in test [2], in test [5], in test [6], in [8] and in [10] was “inactive” in each case. In addition, the Potency entry in [11], in test [15], in [16], in test [13] and in test [17] was “inactive” throughout. In addition, in test [9], the outcome was inactive.

In the case of `CC(Cc1ccccc1)NCc1ccccc1Cl` (configuration not stated), the Potency result in [14], in [1], in test [6], in test [8], in test [10] and in test [11] was “inactive” in each case. In addition, the Potency result in test [15], in [12], in test [16], in test [19] and in test [17] was “inactive” throughout. Moreover, the call in [7], in test [9] and in test [18] was inactive.

On to `C[C@]12C=CC3=C4CCC(=O)C=C4CC[C@H]3[C@@H]1CC[C@@H]2O`, for which the Potency entry in [14], in test [5], in test [6], in test [8], in [10] and in test [11] was “inactive” in each case. The Potency result in test [12], in [16] and in test [17] was “inactive” throughout. In addition, the Potency was 0.0271 µM (active) in test [1]; 60.7 µM (active) and 46.1 µM (active) in test [15]. Besides, the compound was called inactive in [7].

With `CC(C)[C@@H](C(=O)O[C@@H](C#N)c1cccc(Oc2ccccc2)c1)c1ccc(Cl)cc1`, the Potency entry in test [14], in test [3], in test [6], in test [10], in test [11] and in test [12] was “inactive” in each case. Besides, the Potency result in [16] and in test [17] was “inactive” in each case. Also, the Potency is 27.7 µM (active) in [15]; 5.53 µM (active) and 9.69 µM (active) in test [13].

Regarding `N#CC(C#N)=C(C#N)C#N`, the Potency result in test [1], in test [2], in test [4], in test [5], in test [6] and in test [8] was “inactive” in each case. The Potency result in test [11], in [12], in [13] and in test [17] was “inactive” in each case. For the same compound, the result in test [7] and in test [9] was inactive.

Regarding `NCCc1cc(O)c(O)cc1O`, the Potency result in test [1], in test [2], in [3], in test [6], in test [8] and in test [10] was “inactive” throughout. For the same compound, the Potency entry in test [11], in [12], in [16], in test [13], in test [19] and in [17] was “inactive” in each case. Further, the call in test [7], in test [9] and in test [18] was inactive. The max activation in [20] is -4.9%.

With `O=[N+]([O-])/C=C/c1ccccc1`, the Potency entry in [14], in test [3], in test [4], in [5], in test [6] and in test [8] was “inactive” in each case. For the same compound, the Potency entry in test [12] is “inactive”. The compound was called inactive in test [7] and in [9]. Further, the Potency in test [10] was 24.7 µM (active) and 19.3 µM (active); in test [16] it was 31.1 µM (active) and 61.1 µM (active).

In the case of `CCCN(CCC)C(=O)Cc1c(-c2ccc(Cl)cc2)nc2ccc(Cl)cn12`, the Potency entry in test [1], in test [3], in test [4], in test [5], in test [6] and in test [8] was “inactive” in each case. Moreover, the Potency result in test [10], in test [11], in test [12] and in test [17] was “inactive” throughout. The result in test [9] was inactive. The Potency in test [15] was 33.5 µM (active).
